# Results published in the supplement of paper PMC9262897, “Low-cost anti-mycobacterial drug discovery using engineered E. coli” (Nature Communications, 2022).
# Structures can show the parent of a compound that is named as a salt. ± gives the standard deviation of the averaged measurements.
# What was measured:
# Assay in all cases: growth (OD600 after 10 h); higher = more growth (less inhibition)
# [1] = system: E. coli TESEC Alr+ wild-type control; conditions: compound 0.1 mM; raw OD600 reference: median of DMSO wells 0.241, cell-free background 0.041
# Method: (§1)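 TESEC Mtb Alr E. coli, or the Alr+ wild-type control, in 384-well plates with Prestwick library compounds at 0.1 mM and 1% DMSO, across arabinose induction levels of 1E3 to 1E7 nM. Growth is read as OD600 after 10 h at 37 °C in triplicate biological replicates.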
# [2] = system: E. coli TESEC Mtb Alr; conditions: compound 0.1 mM
# Method: as §1
# [3] = system: E. coli TESEC Mtb Asd; conditions: compound 0.1 mM
# Method: (§2)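 TESEC E. coli strains in which the native enzyme is deleted and replaced by arabinose-inducible Mtb Asd, DapB, CysH or TrpD, each grown in its selective medium. Strains were screened against the Prestwick library at 0.1 mM and 1% DMSO in 384-well format at low and high arabinose induction. Growth is read as OD600 after 10 h in triplicate.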
# [4] = system: E. coli TESEC Mtb DapB; conditions: compound 0.1 mM
# Method: as §2
# [5] = system: E. coli TESEC Alr+ wild-type control; conditions: compound 0.1 mM; raw OD600 reference: median of DMSO wells 0.49, cell-free background 0.052
# Method: (§3)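 TESEC Mtb Alr E. coli (ΔaraC ΔtolC ΔentC Δalr ΔdadX, arabinose-inducible Mtb Alr) or the Alr+ wild-type control strain, grown in defined M9-fructose medium without D-alanine in 96-well plates with Prestwick library compounds at 0.1 mM and 1% DMSO. Low Alr induction is 0.1 µM arabinose and high induction is 10 mM arabinose.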
# [6] = system: E. coli TESEC Mtb Alr; conditions: compound 0.1 mM; remark: listed apart in the source
# Method: as §3
# [7] = arabinose 1000 nM, raw OD600 reference: median of DMSO wells 0.294, cell-free background 0.041
# [8] = arabinose 10000 nM, raw OD600 reference: median of DMSO wells 0.264, cell-free background 0.041
# [9] = arabinose 100000 nM, raw OD600 reference: median of DMSO wells 0.201, cell-free background 0.041
# [10] = arabinose 1000000 nM, raw OD600 reference: median of DMSO wells 0.193, cell-free background 0.041
# [11] = arabinose 10000000 nM, raw OD600 reference: median of DMSO wells 0.146, cell-free background 0.041
# [12] = arabinose induction (level): High, raw OD600 reference: median of DMSO wells 0.331, cell-free background 0.041
# [13] = arabinose induction (level): Low, raw OD600 reference: median of DMSO wells 0.417, cell-free background 0.041
# [14] = arabinose induction (level): High, raw OD600 reference: median of DMSO wells […], cell-free background 0.041
# [15] = arabinose induction (level): Low, raw OD600 reference: median of DMSO wells 0.227, cell-free background 0.041
# [16] = arabinose 100 nM, raw OD600 reference: median of DMSO wells 0.413, cell-free background 0.052
# [17] = arabinose 10000000 nM, raw OD600 reference: median of DMSO wells […], cell-free background 0.052
SMILES,growth [1],"growth [2, 7]","growth [2, 8]","growth [2, 9]","growth [2, 10]","growth [2, 11]","growth [3, 12]","growth [3, 13]","growth [4, 14]","growth [4, 15]",growth [5],"growth [6, 16]","growth [6, 17]"
Brc1c(NC2=NCCN2)ccc2nccnc12 [Brimondine L-Tartrate],0.209 ± 0.0033,0.2878 ± 0.0023,0.26 ± 0.0099,0.187 ± 0.016,0.172 ± 0.011,0.152 ± 0.0034,0.271 ± 0.038,0.368 ± 0.061,0.19 ± 0.02,0.237 ± 0.033,0.46 ± 0.032,0.416 ± 0.015,0.343 ± 0.004
C[C@]12CC[C@@H]3c4ccc(O)cc4CC[C@H]3[C@@H]1CCC2=O [Estrone],0.185 ± 0.0043,0.249 ± 0.0084,0.23 ± 0.0023,0.187 ± 0.0045,0.153 ± 0.0041,0.129 ± 0.0036,0.281 ± 0.031,0.36 ± 0.074,0.208 ± 0.026,0.201 ± 0.022,0.511 ± 0.013,0.402 ± 0.011,0.291 ± 0.0057
CC(C)NCC(O)c1ccc(NS(C)(=O)=O)cc1 (stereo not drawn) [Sotalol hydrochloride],0.163 ± 0.0095,0.206 ± 0.0064,0.254 ± 0.0096,0.173 ± 0.025,0.138 ± 0.0027,0.142 ± 0.0089,0.242 ± 0.084,0.377 ± 0.056,0.181 ± 0.016,0.221 ± 0.016,0.433 ± 0.0053,0.402 ± 0.012,0.359 ± 0.025
CC(=O)[C@H]1CC[C@H]2[C@@H]3C=CC4=CC(=O)CC[C@@]4(C)[C@@H]3CC[C@]12C [Dydrogesterone],0.103 ± 0.005,0.154 ± 0.041,0.207 ± 0.0034,0.085 ± 0.0042,0.0856 ± 0.0016,0.0751 ± 0.0014,0.225 ± 0.038,0.402 ± 0.068,0.176 ± 0.0054,0.189 ± 0.0083,0.318 ± 0.0089,0.371 ± 0.021,0.101 ± 0.022
COc1ccc(CC(C)NCC(O)c2ccc(O)c(NC=O)c2)cc1 (stereo not drawn) [Formoterol fumarate],0.235 ± 0.0095,0.298 ± 0.0087,0.293 ± 0.011,0.219 ± 0.024,0.18 ± 0.011,0.16 ± 0.0057,0.251 ± 0.018,0.395 ± 0.057,0.212 ± 0.019,0.238 ± 0.025,0.501 ± 0.04,0.41363 ± 5.8e-05,0.306 ± 0.019
Nc1nc2c(ncn2COCCO)c(=O)[nH]1 [Acyclovir],0.255 ± 0.014,0.287 ± 0.021,0.2708 ± 0.0022,0.239 ± 0.019,0.196 ± 0.014,0.139 ± 0.0044,0.374 ± 0.016,0.416 ± 0.047,0.206 ± 0.005,0.26 ± 0.024,0.47 ± 0.04,0.413 ± 0.011,0.355 ± 0.029
N=C(N)NCc1cccc(I)c1 [Iobenguane sulfate],0.231 ± 0.005,0.289 ± 0.0045,0.267 ± 0.0098,0.238 ± 0.029,0.202 ± 0.012,0.149 ± 0.011,0.29 ± 0.018,0.425 ± 0.056,0.188 ± 0.0051,0.265 ± 0.04,0.488 ± 0.019,0.409 ± 0.016,0.384 ± 0.013
Cc1cc(NS(=O)(=O)c2ccc(N)cc2)no1 [Sulfamethoxazole],0.252 ± 0.0032,0.271 ± 0.017,0.212 ± 0.011,0.228 ± 0.0092,0.126 ± 0.0035,0.139 ± 0.0076,0.404 ± 0.042,0.41 ± 0.063,0.185 ± 0.011,0.205 ± 0.024,0.45 ± 0.031,0.432 ± 0.013,0.346 ± 0.005
Oc1c(I)cc(Cl)c2cccnc12 [Clioquinol],0.0473 ± 0.0055,0.0429 ± 0.0016,0.0409 ± 0.00085,0.0461 ± 0.0025,0.0417 ± 0.00053,0.0513 ± 0.0023,0.0601 ± 0.0098,0.0661 ± 0.016,0.0573 ± 0.0004,0.0551 ± 0.0021,0.0685 ± 0.0091,0.0741 ± 0.02,0.0669 ± 0.011
C#C[C@]1(O)CC[C@H]2[C@@H]3CCC4=C(CCC(=O)C4)[C@H]3CC[C@@]21C [Norethynodrel],0.133 ± 0.013,0.142 ± 0.0092,0.107 ± 0.0051,0.157 ± 0.0071,0.0575 ± 0.0014,0.089 ± 0.0065,0.128 ± 0.016,0.13 ± 0.006,0.149 ± 0.0054,0.17 ± 0.01,0.355 ± 0.005,0.399 ± 0.0064,0.17 ± 0.018
CC(C)Cn1cnc2c(N)nc3ccccc3c21 [Imiquimod],0.224 ± 0.017,0.282 ± 0.0092,0.282 ± 0.01,0.165 ± 0.012,0.178 ± 0.014,0.158 ± 0.01,0.209 ± 0.026,0.392 ± 0.024,0.21 ± 0.011,0.261 ± 0.045,0.574 ± 0.048,0.411 ± 0.0054,0.301 ± 0.015
CC1(C)O[C@@H]2C[C@H]3[C@@H]4C[C@H](F)C5=CC(=O)C=C[C@]5(C)[C@H]4[C@@H](O)C[C@]3(C)[C@]2(C(=O)CO)O1 [Flunisolide],0.204 ± 0.015,0.297 ± 0.0098,0.261 ± 0.0019,0.192 ± 0.011,0.159 ± 0.0049,0.138 ± 0.0048,0.342 ± 0.064,0.458 ± 0.025,0.214 ± 0.021,0.241 ± 0.01,0.418 ± 0.031,0.4 ± 0.0095,0.335 ± 0.012
COc1cc(NS(=O)(=O)c2ccc(N)cc2)ncn1 [Sulfamonomethoxine],0.222 ± 0.0061,0.259 ± 0.022,0.173 ± 0.0027,0.2 ± 0.0044,0.1141 ± 0.00026,0.1384 ± 0.0013,0.345 ± 0.061,0.413 ± 0.018,0.166 ± 0.026,0.19 ± 0.014,0.596 ± 0.092,0.422 ± 0.0097,0.331 ± 0.0088
C=C(CC)C(=O)c1ccc(OCC(=O)O)c(Cl)c1Cl [Ethacrynic acid],0.0566 ± 0.0011,0.242 ± 0.01,0.244 ± 0.0042,0.2 ± 0.005,0.171 ± 0.0037,0.144 ± 0.0087,0.171 ± 0.057,0.19 ± 0.074,0.18 ± 0.0058,0.181 ± 0.022,0.374 ± 0.014,0.376 ± 0.0052,0.374 ± 0.017
c1ccc([C@H]2CN3CCSC3=N2)cc1 [Levamisole hydrochloride],0.253 ± 0.0028,0.286 ± 0.0062,0.279 ± 0.005,0.209 ± 0.017,0.186 ± 0.0053,0.142 ± 0.0042,0.364 ± 0.033,0.428 ± 0.026,0.182 ± 0.0088,0.214 ± 0.023,0.511 ± 0.054,0.413 ± 0.0046,0.353 ± 0.019
C[C@]12CCC(=O)C=C1CC[C@@H]1[C@@H]2C(=O)C[C@@]2(C)[C@H]1CC[C@]2(O)C(=O)CO [Cortisone],0.216 ± 0.0023,0.278 ± 0.0049,0.237 ± 0.014,0.176 ± 0.011,0.1797 ± 0.00035,0.128 ± 0.0041,0.396 ± 0.078,0.445 ± 0.041,0.19 ± 0.0096,0.223 ± 0.023,0.46 ± 0.066,0.41 ± 0.0069,0.336 ± 0.0035
